# Measured values from ChEMBL document CHEMBL1961873, “Compounds: GSK PKIS; Assays: Nanosyn kinase panel” (2012).
# Tests used:
# [1] = biological target: Sphingosine kinase 1 (Homo sapiens) (UniProt Q9NYA1); details: at 1 µM;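 note: mean SPHK1 inhibition value reported from the GSK PKIS kinase panel screen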
# [2] = biological target: T1, Sphingosine kinase 2 (Homo sapiens) (UniProt Q9NRA0); details: at 0.1 µM
# T1 sequence (whole entry): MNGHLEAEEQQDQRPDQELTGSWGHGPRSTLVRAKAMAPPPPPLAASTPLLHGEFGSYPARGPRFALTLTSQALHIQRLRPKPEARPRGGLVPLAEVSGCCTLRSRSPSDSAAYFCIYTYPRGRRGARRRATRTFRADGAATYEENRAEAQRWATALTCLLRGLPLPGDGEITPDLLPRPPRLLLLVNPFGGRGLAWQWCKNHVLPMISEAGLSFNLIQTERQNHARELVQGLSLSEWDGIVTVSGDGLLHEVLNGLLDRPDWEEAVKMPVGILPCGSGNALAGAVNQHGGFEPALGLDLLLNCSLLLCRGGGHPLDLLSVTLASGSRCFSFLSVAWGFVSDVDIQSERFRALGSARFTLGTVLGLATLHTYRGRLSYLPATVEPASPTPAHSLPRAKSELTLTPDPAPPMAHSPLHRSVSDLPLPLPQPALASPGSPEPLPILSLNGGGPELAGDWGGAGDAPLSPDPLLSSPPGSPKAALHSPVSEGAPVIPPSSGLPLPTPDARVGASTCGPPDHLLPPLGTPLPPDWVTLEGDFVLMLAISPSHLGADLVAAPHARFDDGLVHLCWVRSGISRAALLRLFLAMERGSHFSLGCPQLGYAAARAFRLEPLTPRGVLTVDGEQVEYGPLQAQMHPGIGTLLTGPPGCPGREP
# [3] = biological target: T1, Sphingosine kinase 2 (Homo sapiens); details: at 1 µM
# [4] = biological target: Casein kinase II subunit alpha (Homo sapiens) (UniProt P68400); details: at 0.1 µM
# [5] = biological target: Casein kinase II subunit alpha (Homo sapiens) (UniProt P68400); details: at 1 µM
# [6] = biological target: T2, Inhibitor of nuclear factor kappa-B kinase subunit alpha (Homo sapiens) (UniProt O15111); details: at 0.1 µM
# T2 sequence (whole entry): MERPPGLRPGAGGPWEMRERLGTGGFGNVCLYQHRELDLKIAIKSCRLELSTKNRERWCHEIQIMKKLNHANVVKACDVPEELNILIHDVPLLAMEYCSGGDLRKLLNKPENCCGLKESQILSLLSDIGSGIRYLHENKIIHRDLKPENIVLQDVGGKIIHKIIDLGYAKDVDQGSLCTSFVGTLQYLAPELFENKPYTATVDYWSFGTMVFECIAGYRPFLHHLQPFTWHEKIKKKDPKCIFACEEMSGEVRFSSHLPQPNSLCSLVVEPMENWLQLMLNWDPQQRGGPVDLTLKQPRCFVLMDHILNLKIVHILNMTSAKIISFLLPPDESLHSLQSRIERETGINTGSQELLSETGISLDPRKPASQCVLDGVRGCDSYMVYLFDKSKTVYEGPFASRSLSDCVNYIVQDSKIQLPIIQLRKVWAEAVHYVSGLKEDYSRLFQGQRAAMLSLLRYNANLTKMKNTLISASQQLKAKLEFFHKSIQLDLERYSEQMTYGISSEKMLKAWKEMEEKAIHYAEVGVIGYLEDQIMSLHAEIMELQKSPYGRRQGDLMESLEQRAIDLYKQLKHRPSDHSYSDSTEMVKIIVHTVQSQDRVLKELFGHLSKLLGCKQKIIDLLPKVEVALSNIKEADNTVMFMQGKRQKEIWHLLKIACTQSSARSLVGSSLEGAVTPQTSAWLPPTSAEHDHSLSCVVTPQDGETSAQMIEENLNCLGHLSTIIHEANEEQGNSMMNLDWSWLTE
# [7] = biological target: T2, Inhibitor of nuclear factor kappa-B kinase subunit alpha (Homo sapiens); details: at 1 µM
# [8] = biological target: T3, Inhibitor of nuclear factor kappa-B kinase subunit beta (Homo sapiens) (UniProt O14920); details: at 0.1 µM
# T3 sequence (whole entry): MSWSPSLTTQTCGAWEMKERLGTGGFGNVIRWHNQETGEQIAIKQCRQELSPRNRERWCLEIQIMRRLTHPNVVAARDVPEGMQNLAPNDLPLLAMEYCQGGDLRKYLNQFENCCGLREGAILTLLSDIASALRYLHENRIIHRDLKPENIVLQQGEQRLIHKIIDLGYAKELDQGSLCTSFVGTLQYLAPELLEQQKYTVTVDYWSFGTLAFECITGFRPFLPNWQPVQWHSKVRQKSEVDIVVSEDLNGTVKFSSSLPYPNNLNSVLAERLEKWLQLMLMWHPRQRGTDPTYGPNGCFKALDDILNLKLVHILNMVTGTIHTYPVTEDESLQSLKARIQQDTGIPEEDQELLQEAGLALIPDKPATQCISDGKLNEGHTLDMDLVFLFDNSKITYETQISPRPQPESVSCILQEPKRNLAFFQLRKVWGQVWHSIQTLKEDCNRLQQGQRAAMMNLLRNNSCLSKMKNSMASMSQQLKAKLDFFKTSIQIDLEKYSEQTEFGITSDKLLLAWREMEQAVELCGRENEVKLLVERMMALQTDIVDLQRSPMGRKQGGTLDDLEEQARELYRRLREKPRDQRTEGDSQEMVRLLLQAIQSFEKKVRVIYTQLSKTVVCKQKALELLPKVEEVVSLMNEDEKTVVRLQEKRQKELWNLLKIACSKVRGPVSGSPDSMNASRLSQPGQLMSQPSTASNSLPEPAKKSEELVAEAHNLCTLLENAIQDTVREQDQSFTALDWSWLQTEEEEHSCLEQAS
# [9] = biological target: T3, Inhibitor of nuclear factor kappa-B kinase subunit beta (Homo sapiens); details: at 1 µM
# [10] = biological target: T4, Inhibitor of nuclear factor kappa-B kinase subunit epsilon (Homo sapiens) (UniProt Q14164); details: at 0.1 µM
# T4 sequence (whole entry): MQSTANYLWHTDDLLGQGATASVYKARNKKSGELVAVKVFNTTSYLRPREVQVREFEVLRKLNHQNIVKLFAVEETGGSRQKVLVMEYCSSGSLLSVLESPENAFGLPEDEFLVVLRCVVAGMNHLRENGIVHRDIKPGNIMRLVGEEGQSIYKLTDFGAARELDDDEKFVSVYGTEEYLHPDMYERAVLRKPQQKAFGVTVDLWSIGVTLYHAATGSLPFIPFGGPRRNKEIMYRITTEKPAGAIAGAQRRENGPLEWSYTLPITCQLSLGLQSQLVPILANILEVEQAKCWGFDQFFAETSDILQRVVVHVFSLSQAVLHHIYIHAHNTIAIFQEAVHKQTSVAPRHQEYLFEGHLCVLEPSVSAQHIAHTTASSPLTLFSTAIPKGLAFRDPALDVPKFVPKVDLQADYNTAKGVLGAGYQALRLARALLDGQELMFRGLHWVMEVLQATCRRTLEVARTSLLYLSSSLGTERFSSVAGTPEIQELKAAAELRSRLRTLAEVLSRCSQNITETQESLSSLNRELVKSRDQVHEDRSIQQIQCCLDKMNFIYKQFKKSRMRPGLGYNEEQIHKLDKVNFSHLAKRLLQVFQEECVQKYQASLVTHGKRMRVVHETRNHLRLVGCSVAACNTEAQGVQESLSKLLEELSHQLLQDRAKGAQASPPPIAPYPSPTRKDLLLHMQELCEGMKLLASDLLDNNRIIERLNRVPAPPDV
# [11] = biological target: T4, Inhibitor of nuclear factor kappa-B kinase subunit epsilon (Homo sapiens); details: at 1 µM
# [12] = biological target: T5, Serine/threonine-protein kinase Nek1 (Homo sapiens) (UniProt Q96PY6); details: at 0.1 µM
# T5 sequence (whole entry): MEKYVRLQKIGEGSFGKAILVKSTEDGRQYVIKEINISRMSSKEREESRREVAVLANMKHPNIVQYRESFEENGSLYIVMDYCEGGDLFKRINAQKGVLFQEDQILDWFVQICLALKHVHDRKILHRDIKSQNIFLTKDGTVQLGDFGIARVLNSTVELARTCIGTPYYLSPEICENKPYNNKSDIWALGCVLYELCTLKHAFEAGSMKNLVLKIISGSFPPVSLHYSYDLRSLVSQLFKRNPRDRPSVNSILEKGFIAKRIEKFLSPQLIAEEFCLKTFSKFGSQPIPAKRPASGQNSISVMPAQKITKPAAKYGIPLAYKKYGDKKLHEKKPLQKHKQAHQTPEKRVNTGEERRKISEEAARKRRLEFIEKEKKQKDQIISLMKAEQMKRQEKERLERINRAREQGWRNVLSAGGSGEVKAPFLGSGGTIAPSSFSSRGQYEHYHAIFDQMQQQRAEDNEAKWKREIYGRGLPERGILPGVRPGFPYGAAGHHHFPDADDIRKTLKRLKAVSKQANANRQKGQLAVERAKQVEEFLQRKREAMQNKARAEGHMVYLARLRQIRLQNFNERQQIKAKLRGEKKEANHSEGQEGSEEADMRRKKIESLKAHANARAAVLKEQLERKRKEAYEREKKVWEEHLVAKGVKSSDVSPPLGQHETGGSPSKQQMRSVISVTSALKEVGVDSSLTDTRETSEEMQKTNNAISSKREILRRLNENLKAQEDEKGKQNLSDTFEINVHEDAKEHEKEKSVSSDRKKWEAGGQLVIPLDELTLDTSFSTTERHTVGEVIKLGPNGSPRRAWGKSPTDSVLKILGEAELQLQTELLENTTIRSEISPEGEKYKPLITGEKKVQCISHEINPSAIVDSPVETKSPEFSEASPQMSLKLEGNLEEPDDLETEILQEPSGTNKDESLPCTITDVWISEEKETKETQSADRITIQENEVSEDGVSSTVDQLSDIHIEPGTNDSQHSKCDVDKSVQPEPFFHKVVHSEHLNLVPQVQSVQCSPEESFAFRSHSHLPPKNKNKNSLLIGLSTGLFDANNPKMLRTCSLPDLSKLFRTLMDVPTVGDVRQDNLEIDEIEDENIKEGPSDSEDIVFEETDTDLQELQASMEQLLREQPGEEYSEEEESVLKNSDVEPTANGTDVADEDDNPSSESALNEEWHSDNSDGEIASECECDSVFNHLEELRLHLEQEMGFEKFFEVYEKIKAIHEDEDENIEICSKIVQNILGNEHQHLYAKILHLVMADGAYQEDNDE
# [13] = biological target: T5, Serine/threonine-protein kinase Nek1 (Homo sapiens); details: at 1 µM
# [14] = biological target: T6, Serine/threonine-protein kinase Nek2 (Homo sapiens) (UniProt P51955); details: at 0.1 µM
# T6 sequence (whole entry): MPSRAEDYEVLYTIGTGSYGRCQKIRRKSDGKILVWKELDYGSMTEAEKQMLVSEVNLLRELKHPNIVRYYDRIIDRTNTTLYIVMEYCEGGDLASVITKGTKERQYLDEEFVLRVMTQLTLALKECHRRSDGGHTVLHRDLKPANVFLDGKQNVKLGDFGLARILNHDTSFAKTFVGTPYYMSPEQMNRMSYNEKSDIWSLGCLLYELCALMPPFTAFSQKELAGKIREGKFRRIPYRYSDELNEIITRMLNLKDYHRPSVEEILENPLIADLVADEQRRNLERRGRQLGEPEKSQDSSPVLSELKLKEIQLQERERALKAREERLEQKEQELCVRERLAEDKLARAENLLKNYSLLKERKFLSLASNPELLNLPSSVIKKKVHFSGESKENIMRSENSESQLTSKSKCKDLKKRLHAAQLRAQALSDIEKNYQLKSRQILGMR
# [15] = biological target: T6, Serine/threonine-protein kinase Nek2 (Homo sapiens); details: at 1 µM
# [16] = biological target: Serine/threonine-protein kinase Nek6 (Homo sapiens) (UniProt Q9HC98); details: at 0.1 µM
# [17] = biological target: Serine/threonine-protein kinase Nek6 (Homo sapiens) (UniProt Q9HC98); details: at 1 µM
# [18] = biological target: Serine/threonine-protein kinase Nek7 (Homo sapiens) (UniProt Q8TDX7); details: at 0.1 µM
# [19] = biological target: Serine/threonine-protein kinase Nek7 (Homo sapiens) (UniProt Q8TDX7); details: at 1 µM
# [20] = biological target: T7, Serine/threonine-protein kinase Nek9 (Homo sapiens) (UniProt Q8TD19); details: at 0.1 µM;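 note: reported value is the mean percent inhibition of NEK9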
# T7 sequence (whole entry): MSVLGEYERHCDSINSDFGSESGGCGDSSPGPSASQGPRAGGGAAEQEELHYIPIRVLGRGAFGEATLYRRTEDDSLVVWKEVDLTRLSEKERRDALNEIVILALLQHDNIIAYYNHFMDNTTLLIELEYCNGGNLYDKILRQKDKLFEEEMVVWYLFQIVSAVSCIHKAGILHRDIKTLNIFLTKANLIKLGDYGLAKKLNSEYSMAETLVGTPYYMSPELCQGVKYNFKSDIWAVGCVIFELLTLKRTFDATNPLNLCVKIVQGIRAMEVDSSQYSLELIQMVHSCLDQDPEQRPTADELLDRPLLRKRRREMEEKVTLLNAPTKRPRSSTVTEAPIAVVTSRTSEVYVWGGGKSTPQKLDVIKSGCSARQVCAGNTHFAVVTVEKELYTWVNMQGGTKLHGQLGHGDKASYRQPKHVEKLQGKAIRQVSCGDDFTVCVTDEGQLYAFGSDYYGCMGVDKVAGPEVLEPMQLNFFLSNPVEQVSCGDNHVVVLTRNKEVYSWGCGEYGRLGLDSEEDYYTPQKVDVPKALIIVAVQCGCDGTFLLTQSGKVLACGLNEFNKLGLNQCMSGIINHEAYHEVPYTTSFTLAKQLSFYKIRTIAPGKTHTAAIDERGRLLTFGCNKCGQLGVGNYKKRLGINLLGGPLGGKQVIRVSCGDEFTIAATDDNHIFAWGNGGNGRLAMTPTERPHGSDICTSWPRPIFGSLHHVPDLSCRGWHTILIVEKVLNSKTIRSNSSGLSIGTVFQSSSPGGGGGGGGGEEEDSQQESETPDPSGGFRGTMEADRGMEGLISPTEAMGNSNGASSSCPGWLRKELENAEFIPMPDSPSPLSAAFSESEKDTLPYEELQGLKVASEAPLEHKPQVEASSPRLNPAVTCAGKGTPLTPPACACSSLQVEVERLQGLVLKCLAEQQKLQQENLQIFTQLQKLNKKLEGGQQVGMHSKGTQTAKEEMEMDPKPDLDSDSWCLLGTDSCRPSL
# Serine/threonine-protein kinase Nek7 (Homo sapiens), sequence (Q8TDX7 whole entry, looked up): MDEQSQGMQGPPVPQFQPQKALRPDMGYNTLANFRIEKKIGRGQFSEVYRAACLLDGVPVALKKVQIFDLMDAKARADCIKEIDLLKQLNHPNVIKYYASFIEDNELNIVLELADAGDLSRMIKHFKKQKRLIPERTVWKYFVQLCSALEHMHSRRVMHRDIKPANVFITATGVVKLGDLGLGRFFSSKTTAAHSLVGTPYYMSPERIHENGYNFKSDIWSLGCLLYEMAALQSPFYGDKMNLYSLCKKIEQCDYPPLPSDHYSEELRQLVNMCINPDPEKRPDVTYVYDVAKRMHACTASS
# Casein kinase II subunit alpha (Homo sapiens), sequence (P68400 whole entry, looked up): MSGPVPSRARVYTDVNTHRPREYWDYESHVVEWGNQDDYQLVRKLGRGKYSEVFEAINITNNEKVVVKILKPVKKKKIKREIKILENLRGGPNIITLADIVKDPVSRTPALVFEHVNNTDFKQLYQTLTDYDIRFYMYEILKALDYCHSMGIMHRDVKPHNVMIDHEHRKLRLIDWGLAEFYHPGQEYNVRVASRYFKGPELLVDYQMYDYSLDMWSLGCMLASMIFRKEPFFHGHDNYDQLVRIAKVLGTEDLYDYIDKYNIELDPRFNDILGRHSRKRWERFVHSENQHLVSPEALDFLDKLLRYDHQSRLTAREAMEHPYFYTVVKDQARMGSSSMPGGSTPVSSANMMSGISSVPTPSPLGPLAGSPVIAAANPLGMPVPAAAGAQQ
# Serine/threonine-protein kinase Nek6 (Homo sapiens), sequence (Q9HC98 whole entry): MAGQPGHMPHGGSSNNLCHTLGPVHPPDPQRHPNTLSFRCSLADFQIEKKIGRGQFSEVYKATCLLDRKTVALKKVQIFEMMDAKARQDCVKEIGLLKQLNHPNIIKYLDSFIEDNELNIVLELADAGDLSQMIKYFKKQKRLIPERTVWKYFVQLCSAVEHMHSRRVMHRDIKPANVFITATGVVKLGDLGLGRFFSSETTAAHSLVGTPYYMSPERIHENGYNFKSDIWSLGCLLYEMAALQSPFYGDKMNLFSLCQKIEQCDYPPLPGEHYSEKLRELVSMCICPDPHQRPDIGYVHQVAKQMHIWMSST
# Sphingosine kinase 1 (Homo sapiens), sequence (Q9NYA1 whole entry): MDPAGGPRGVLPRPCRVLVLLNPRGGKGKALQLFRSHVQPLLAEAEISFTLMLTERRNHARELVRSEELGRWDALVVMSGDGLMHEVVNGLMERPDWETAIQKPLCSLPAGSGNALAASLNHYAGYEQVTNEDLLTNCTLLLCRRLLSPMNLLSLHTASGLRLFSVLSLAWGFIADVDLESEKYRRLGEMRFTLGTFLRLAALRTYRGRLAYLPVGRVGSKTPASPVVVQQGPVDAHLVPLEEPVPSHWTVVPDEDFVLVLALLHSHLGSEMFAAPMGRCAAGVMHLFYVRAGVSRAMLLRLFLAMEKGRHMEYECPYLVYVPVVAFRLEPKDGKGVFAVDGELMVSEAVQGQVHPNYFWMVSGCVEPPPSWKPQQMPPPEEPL
compound,measurement,setting,value
C[C@@H](Oc1cc(-n2cnc3ccc(OCC4CCN(C)CC4)cc32)sc1C(N)=O)c1ccccc1C(F)(F)F,inhibition,[1],1.96%
same,inhibition,[2],-2.47%
same,inhibition,[3],-0.08%
same,inhibition,[4],6.68%
same,inhibition,[5],7.31%
same,inhibition,[6],-3.27%
same,inhibition,[7],-3.79%
same,inhibition,[8],-5.4%
same,inhibition,[9],-3.39%
same,inhibition,[10],-3.26%
same,inhibition,[11],-1.35%
same,inhibition,[12],18.4%
same,inhibition,[13],60.5%
same,inhibition,[14],23.6%
same,inhibition,[15],69.2%
same,inhibition,[16],-1.61%
same,inhibition,[17],0.33%
same,inhibition,[18],-2.74%
same,inhibition,[19],-0.71%
same,inhibition,[20],88.3%
